Source: PubChem BioAssay
Pin1 inh = inhibitors of human Pin1; Potency, µM (titrated, usually from 115 µM), for inactives: at the highest dose activity, negative = inhibition, most hits filed as inhibitors; 390,000 tested, 0.009% active; Pin1 FP peptide displacement, HiFluor488, 10 min; AID 504891; Q13526; active = well fitted inhibition curve with a large enough effect in the polarisation, with a control signal flat, not every such curve was filed as active; inconclusive = small, poorly fitted or top-dose-only effect, or effect the other way, or a change in a side signal; inactive = no such curve, though single readings can be large or run the other way; the % refers to the polarisation; note: potency is the fitted concentration of half-maximal effect; % is set by controls: 0 for no effect and ±100 for the full control effect
Target sequence (Q13526 whole entry, looked up): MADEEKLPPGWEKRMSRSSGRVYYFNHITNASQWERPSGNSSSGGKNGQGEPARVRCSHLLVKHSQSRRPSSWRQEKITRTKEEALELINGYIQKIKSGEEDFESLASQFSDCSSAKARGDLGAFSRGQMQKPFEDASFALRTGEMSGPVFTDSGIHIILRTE
Vif-APOBEC3F blk = inhibitors of Vif-A3F interaction; Potency, µM (highest dose often 46.1 µM), without a hit: at the top dose activity, negative = active; 390,000 tested, 0.2% active; HeLa A3F-eYFP + Vif (tagged APOBEC3F with the HIV-1 protein that degrades it), YFP fluorescence increase; AID 602313; note: potency is the fitted concentration of half-maximal effect; % of control where 0% means no effect; nearly all actives have a fitted effect of over 65% in size
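HeLa cells stably expressing A3F-eYFP plus Vif, plated and incubated overnight at 37 deg C, then exposed to compounds overnight at 37 deg C. Blocked degradation read as raised yellow fluorescence (Ex 488/Em 500-530).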
LDHA inh = blocks human lactate dehydrogenase A. 480,000 tested, 0.15% active. P00338. purified LDHA, NADH/diaphorase-resazurin fluorescence; active compounds read low. AID 1347041. activity change, % (values are at about 110 or 230 µM); in the data active = activity change below about -30%; inconclusive = mostly about -25% to -30%;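 note: plate controls were DMSO wells for no effect and wells without enzyme for full effect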
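Remaining NADH was detected by diaphorase (0.133 mg/mL) converting 37 µM resazurin to fluorescent resorufin, read at 0 and 20 minutes. The preceding 5-minute room-temperature reaction used 2 nM LDHA, 0.2 mM sodium pyruvate and 0.06 mM NADH at pH 7.4.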
PGK inhibitor = inhibitors of T. brucei phosphoglycerate kinase. P07378. PGK/GAPDH coupled, Kinase-Glo luminescence, 60 min. 380,000 tested, 0.043% active. Potency, µM (titrated, usually from 57.5 µM), for the others: top-dose activity change, negative = inhibition, most hits filed as inhibitors; note: potency is the fitted concentration of half-maximal effect; % is set by controls: 0 for no effect and ±100 for the full control effect; nearly all actives have a fitted effect of over 60% in size
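Recombinant glycosomal PGK reaction used 1,3-bisphosphoglycerate generated in-well by GAPDH (100nM final) in 100mM TEA pH 7.6, 5mM MgCl2, 0.01% Tween-20. After 60 minutes at room temperature, ATP was read by Kinase-Glo Plus luminescence end-point.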
Vif-APOBEC3G blk = inhibitors of Vif-APOBEC3G interaction; Q9HC16; HeLa A3G-eYFP + Vif (tagged APOBEC3G with the HIV-1 protein that degrades it), YFP fluorescence, overnight; Potency, µM (top dose mostly 46.1 µM), for inactives: at the top dose activity, negative = active, most hits filed as inhibitors; 410,000 tested, 0.076% active; AID 602310; note: potency is the fitted concentration of half-maximal effect; % is set by controls: 0 for no effect and ±100 for the full control effect; nearly all actives have a fitted effect of over 60% in size
Target sequence (Q9HC16 whole entry, looked up): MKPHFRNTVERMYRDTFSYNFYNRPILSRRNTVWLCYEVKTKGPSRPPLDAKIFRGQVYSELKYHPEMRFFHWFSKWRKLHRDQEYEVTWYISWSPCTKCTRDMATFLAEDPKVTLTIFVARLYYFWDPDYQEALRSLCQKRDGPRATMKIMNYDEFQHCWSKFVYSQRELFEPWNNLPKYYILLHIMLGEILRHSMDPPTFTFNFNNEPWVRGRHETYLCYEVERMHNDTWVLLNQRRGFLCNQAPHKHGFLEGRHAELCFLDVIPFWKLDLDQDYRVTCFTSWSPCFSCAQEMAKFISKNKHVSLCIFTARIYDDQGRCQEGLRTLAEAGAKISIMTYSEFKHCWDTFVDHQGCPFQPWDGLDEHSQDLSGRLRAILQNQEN
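HeLa cells stably expressing Vif and C-terminally eYFP-tagged A3G, seeded overnight at 37 deg C, then exposed to compound by pintool overnight at 37 deg C. Rise in yellow fluorescence (Ex 488/Em 500-530, Acumen) marks blocked Vif-driven A3G degradation.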
IDH1 R132H inh = inhibitors of human mutant IDH1 R132H; O75874; IDH1-R132H enzyme, NADPH consumption, diaphorase/resazurin fluorescence; Potency, µM (top dose mostly 76.6 µM), for the others: top-dose activity change, negative = inhibition, most hits filed as inhibitors; 390,000 tested, 0.093% active; note: potency is the fitted concentration of half-maximal effect; % is set by controls: 0 for no effect and ±100 for the full control effect; nearly all actives have a fitted effect of over 65% in size
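IDH1-R132H (0.5 ug/mL dispensed) in pH 7.5 Tris buffer was preincubated 30 min with compound, then given a substrate mix of 0.016 mM NADPH and 2 mM alpha-KG for 80 min at room temperature; remaining NADPH was read by diaphorase/resazurin fluorescence.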
The depositor's hits bear a star; i = inactive; ? = inconclusive; . = not tested or not shown; [ ] = dose if it differs, or a comment. Most compounds without a hit are left out; they make up all but 0.49% or so of the library. Unless noted, calls come from the whole dose curve; as a rule, active = well fitted curve in the direction sought with a large enough effect; inconclusive = small, poorly fitted or top-dose-only effect, or another doubt; inactive = no such curve, though single readings can be large; an effect the other way counts as inactive or inconclusive.

SMILES	Pin1 inh	Vif-APOBEC3F blk	LDHA inh	PGK inhibitor	Vif-APOBEC3G blk	IDH1 R132H inh
O=S(=O)(Nc1nc2ccccc2nc1N1CCc2ccccc2C1)c1ccc(Cl)cc1	2%	-39%	2	0%	-14%	-3%
Cc1cc(NC(=O)CSc2nnnn2-c2cccc(C)c2C)n(-c2ccccc2)n1	.	.	8	.	.	.
CSc1ccc(/C=N/Nc2cccc(C(=O)O)c2)cc1	19µM*	5%	-4	?	0%	8%
O=C(Nc1c(-c2ccccc2)nc2ccccn12)c1ccccc1	-3%	2%	-6	-6%	-5%	-3%
NC(=S)Nc1cccc(Br)c1	.	.	0	.	.	.
O=C1c2cccc3c(N4CCCCC4)ccc(c23)C(=O)N1c1ccc(O)cc1	?	?	0	-3%	7.9µM*	-2%
CCN(CC)S(=O)(=O)c1ccc(N/N=C(/C)c2cccs2)c([N+](=O)[O-])c1	.	.	3	.	.	.
O=C(N/N=C/c1ccccn1)c1cc(-c2ccc3ccccc3c2)n[nH]1	?	4%	-34*	-29%	?	10%
O=C(CN1CCN(C(=O)c2ccco2)CC1)Nc1c2c(nc3c1CCC3)CCCC2	-12%	-4%	-35*	-7%	1%	3%
CCOC(=O)Nc1cc2c(c(N)n1)N=C(c1ccccc1)CN2	?	22µM*	-1	-1%	?	6%
COc1ccc(-c2nc3cc(NC(=O)c4ccccc4)ccc3o2)cc1	.	.	-39*	.	.	.
O=C(N=c1ccn(-c2nc3ccccc3nc2NS(=O)(=O)c2ccc(Cl)cc2)cc1)c1cccs1	?	7.9µM*	-3	i	-14%	-3%
O=C(NCc1nc2ccccc2[nH]1)c1ccc(S(=O)(=O)N2CCOCC2)cc1	1%	-5%	-4	22µM*	-4%	-6%
CCOc1cccc(-c2cc(C(=O)O)c3ccc(C)c(C)c3n2)c1	.	.	3	.	.	.
CCOC1=C/C(=C/c2c(N)n3nc(-c4ccccc4)sc3nc2=O)C=CC1=O	?	8.9µM*	8	2%	-16%	-3%
COc1ccc(Cl)cc1NC(=O)c1cc2c(s1)-c1ccccc1S(=O)(=O)C2	.	.	-6	.	.	.
NC(=O)C(c1ccccc1)c1ccccc1	.	.	5	.	.	.
Cc1nn(Cc2ccc(F)cc2)c(C)c1NC(=O)Nc1ccc2c(c1)OCO2	.	.	-3	.	.	.
CC(=O)c1cnc2c(-c3ccc(Cl)cc3)cnn2c1C	-1%	-4%	2	1%	5%	1%
COc1ccc(/C=C2/C(=O)ON=C2c2ccccc2)cc1OC	-3%	.	-60*	-3%	-26%	-2%
O=C(Nc1oc2ccccc2c(=O)c1-c1ccc2c(c1)OCO2)c1ccccc1	.	.	-36*	.	.	.
CCN(Cc1cccs1)C(=O)c1[nH]c2c(c1C)C(=O)CCC2	.	.	3	.	.	.
CCOc1ccccc1NC(=O)C(=O)c1c[nH]c2c(CC)cccc12	.	.	-36*	.	.	.
NC(=O)c1cc(C(=O)O)c[nH]1	.	.	3	.	.	.
CCOCCCNC(=O)/C(C#N)=C/c1ccc(-c2ccc(S(=O)(=O)N3CCOCC3)cc2)o1	63%	-23%	3	i	-10%	1%
SMILES	Pin1 inh	Vif-APOBEC3F blk	LDHA inh	PGK inhibitor	Vif-APOBEC3G blk	IDH1 R132H inh
CC(=O)N(c1cccc(C)c1)c1nc(COc2ccccc2C(N)=O)cs1	.	.	-13	.	.	.
Cc1cccc(NC(=O)c2nc(-c3ccccc3)oc2C)n1	.	.	-8	.	.	.
N#C/C(N=Nc1ccccc1O)=N\Nc1ccccc1O	-6%	11µM*	15	?	?	3%[38.3 µM]
CCCOc1ccc(C(=O)Nc2cccc(NC(=O)c3ccc(Cl)cc3Cl)c2)cc1	12%	?	-6	7%	13µM*	-12%
COc1cc(/C=N/NC(=O)CNc2cccc(C(F)(F)F)c2)ccc1OC(=O)c1ccccc1F	.	.	-32*	.	.	.
Cc1nc2cc(NS(=O)(=O)c3cc(Cl)ccc3Cl)ccc2o1	.	.	25	.	.	.
COc1cc(OC)cc(C(=O)O/N=C(\N)c2ccccn2)c1	-8%	-12%	2	-2%	-7%	17%
S=c1[nH]nc(-c2cc(-c3ccccc3)n[nH]2)n1/N=C/c1ccc(Cl)cc1	?	-2%	0	-5%	-8%	-30%
O=C(O)c1ccccc1NS(=O)(=O)c1ccc(NN=Cc2ccccc2F)c([N+](=O)[O-])c1	.	-3%	-9	?	9%	25%
Cc1ccc(NS(=O)(=O)c2c(C)nc3sccn3c2=O)cc1Cl	.	.	-18	.	.	.
C[C@@H]1CN([C@H](C)CO)C(=O)CCCn2nncc2CO[C@H]1CN(C)C	.	-14%	-33*	i	-1%	-2%
Cc1cccc(C=Nc2ccccc2C(N)=O)c1	-6%	-15%	-9	-2%	10µM*	1%
NC(=S)NN=C1CCCCCCCCCCCCC1	.	.	-2	.	.	.
CN1/C(=C\C=C(C#N)C#N)C(C)(C)c2ccccc21	?	11µM*	-1	5%	-2%	-3%
O=C(O)c1cccc(N2C(=O)c3cc([N+](=O)[O-])cc4cc([N+](=O)[O-])cc(c34)C2=O)c1	.	-5%	12	25µM*	-6%	0%
O=C(C1COc2cc(S(=O)(=O)Nc3ccc(F)cc3)ccc2O1)N1CCCCC1 (configuration not stated)	.	.	1	.	.	.
CCc1ccc2nc(SCC(=O)Nc3ccccc3N3CCOCC3)c(C#N)cc2c1	?	10µM*	-6	-2%	?	-8%
O=C(COC(=O)/C=C/c1ccco1)Nc1ncc(C(F)(F)F)cc1Cl	?	-17%	3	13µM*	8%	2%
O=C(O)C1Nc2c(Cl)cc(Cl)cc2C2C=CCC12 (configuration not stated)	?	-2%	-2	25µM*	1%	4%
CCCCn1nc(C(=O)N(Cc2ccc3c(c2)OCO3)C2CCCC2)c2ccccc2c1=O	.	.	8	.	.	.
Cc1ccccc1C1N=C(Nc2nc3ccccc3o2)NC2=C1C(=O)CC(C)(C)C2 (configuration not stated)	.	.	-2	.	.	.
COc1ccc2nc(N3CCCC3)c(C#N)cc2c1	.	11µM*	10	-1%	-14%	5%
